Measured values: the supplement of paper PMC7156485
± gives the standard deviation of the averaged measurements.

Legend:
Conditions in all cases: concentration: 10 µM; 24 h
[1] = tested on: HCC1569; assay: cell number relative to DMSO (% of DMSO); higher = more cells (less growth inhibition / toxicity)
How it was run: (§1)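 Treatment: HCC1569 and TDF cells, 800 per well in 384-well plates with RPMI and 10% FBS, were given compounds at 10 µM for 24 h at 37 °C, in triplicate. Readout: after 3.7% formaldehyde fixation, cells were stained with a rabbit anti-H1.0 antibody, an AlexaFluor 647 secondary and DAPI. Reported values are H1.0 nuclear intensity or cell number as percent of the plate control, taken as the median of replicates, with positional smoothing for HCC1569.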

[2] = tested on: TDF; assay: as above
How it was run: as §1

[3] = tested on: TDF; assay: H1.0 immunofluorescence intensity relative to DMSO (% of DMSO); higher = stronger H1.0 induction, active = 120 or more
How it was run: as §1

[4] = tested on: HCC1569; assay: H1.0 immunofluorescence intensity relative to DMSO (% of DMSO); higher = stronger H1.0 induction, active = 140 or more
How it was run: as §1
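Wherever H1.0 immunofluorescence intensity relative to DMSO is given: TDF is a line of transformed human dermal fibroblasts of mesenchymal origin.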
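Wherever cell number relative to DMSO is given: TDF denotes transformed human dermal fibroblasts of mesenchymal origin.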

SMILES	cell number [1]	cell number [2]	H1.0 immunofluorescence intensity [3]	H1.0 immunofluorescence intensity [4]
CCC(C)C(CC)C(N)=O (stereo not given) [2-ethyl-3-methylpentanamide]	103	107	92.3 (inactive)	96.6 (inactive)
O=C(NCCO[N+](=O)[O-])c1cccnc1 [Nicorandil]	102	96.3	91.5 (inactive)	107 (inactive)
Nc1nccc2c1ncn2C1OC(CO)C(O)C1O (stereo not given) [3-deazaadenosine]	97	88.2	93.7 (inactive)	88.8 (inactive)
CC12C=CC(=O)C=C1CCC1C3CC(O)C(O)(C(=O)CO)C3(C)CC(O)C12F (stereo not given) [Triamcinolone]	97.5 ± 4.1	105 ± 9.9	86.8 (inactive)	117 (inactive)
O=C1NC(=O)c2c1c1c3ccccc3[nH]c1n1cncc21 [Isogranulatimide]	87.7	96.4	90 (inactive)	134 (inactive)
CCN(CC)CC(=O)Nc1c(C)cccc1C.Cl [Lidocaine hydrochloride]	97.3	101	89 (inactive)	94.4 (inactive)
NC/C=C\C(=O)O [cis-4-Aminocrotonic acid]	105	100	98.3 (inactive)	88.1 (inactive)
COc1ccc(OC)c2c(=S)c3ccccc3[nH]c12	105	92	106 (inactive)	111 (inactive)
CC(C)CC(NC(=O)C(Cc1ccccc1)NC(=O)c1cnccn1)B(O)O (stereo not given) [Bortezomib]	34.2	10.2	144 (active)	59.7 (inactive)
Oc1ccc(C=Cc2cc(O)cc(O)c2)cc1 [Resveratrol]	79.2 ± 6.3	79.5 ± 4	99.5 (inactive)	113 (inactive)
